The target of experiment [1] is Glucocorticoid receptor (Homo sapiens) (UniProt P04150). Put plainly: GR-GFP Redistribution (AID 450;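 active = compounds whose dose series gives a full or clear partial fitted curve of increased nuclear translocation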; also: potency is read from the fitted curve at half-maximal effect). As to conditions: U2OS GR-GFP nuclear translocation, laser cytometry, 2 h.
The target is the same in experiment [2]. The experiment is described as follows: GR-EFC Redistribution (AID 451; calls by dose curve; also: potency is read from the fitted curve at half-maximal effect). The settings on record: CHO-K1 GR-EFC translocation, beta-gal luminescence, 2 h. The method in brief:
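CHO-K1 cells stably expressing nuclear-localized β-gal enzyme acceptor and GR fused C-terminally to the enzyme donor fragment; ligand-driven nuclear translocation restores β-gal by complementation. Compounds titrated up to 46 uM final, 2 h at 37 °C; luminescence read.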

Experiment [3] addresses Cytochrome P450 2C9 (Homo sapiens) (UniProt P11712). The experiment is described as follows: qHTS Assay for Inhibitors and Substrates of Cytochrome P450 2C9 (AID 883). Also: potency is read from the fitted curve at half-maximal effect; nearly all actives have a fitted effect of over 60% in size. The settings on record: recombinant CYP2C9, luciferin-H luminescence, 60 min; series mostly up to 57.1 µM. The method in brief: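 CYP2C9 deoxyluciferin hydroxylation, 37C, 60 min with NADPH regeneration; 10nM enzyme, 100uM Luciferin-H (KM). Glo detection reagent stopped reaction; luminescence normalized to sulphaphenazole (57uM) full inhibition.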
On the technique in general: qHTS replaces the single test concentration by a dilution series.

Experiment [4] has as its target Cytochrome P450 2C19 (Homo sapiens) (UniProt P33261). The experiment is described as follows: qHTS Assay for Inhibitors and Substrates of Cytochrome P450 2C19 (AID 899). Also: potency is read from the fitted curve at half-maximal effect; nearly all actives have a fitted effect of over 60% in size. As to conditions: recombinant CYP2C19, luciferin-H EGE luminescence; series mostly up to 57.1 µM. The method in brief: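 In 50mM KPO4, the reaction held 5nM enzyme and KM-level (10uM) Luciferin-H EGE; it ran 60 min at 37C after NADPH regeneration and a 10 min compound preincubation. Luminescence values were scaled to 57uM ketoconazole as complete inhibition.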

Experiment [5] is described as follows: qHTS Assay for Lipid Storage Modulators (AID 1519; calls by dose curve; as to activity change, negative = inhibition: % is scaled to controls: 0 for no effect and ±100 for the full control effect). The settings on record: Drosophila S3 cells, BODIPY lipid droplet/cell ratio, laser cytometry, cells loaded with oleic acid; for activity change, negative = inhibition: at 57.5 µM (top of the series). The method in brief: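 Cells seeded at 5,000 per well were treated with compounds over a concentration series and loaded with oleic acid (400 uM, as added). Lipid droplet fluorescence (488 nm excitation, 500-530 nm channel) was read by laser-scanning cytometry and normalized to 20 uM Triacsin C.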

The target of experiment [6] is Ubiquitin carboxyl-terminal hydrolase 1 (Homo sapiens) (UniProt O94782). The experiment is described as follows: Inhibitors of USP1/UAF1: Pilot qHTS (AID 504865).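 Also: rhodamine fluorescence freed from ubiquitin-rhodamine substrate followed over time; top concentration of the series differs between compounds; % is scaled to controls: 0 for no effect and ±100 for the full control effect; nearly all actives have a fitted effect of over 35% in size.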 As to conditions: purified USP1/UAF1, Ub-rhodamine cleavage fluorescence; series mostly up to 114 µM. The method in brief: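 Enzyme-free wells gave the negative control, while test wells held 1nM USP1/UAF1 preincubated with compound for 15 min at room temperature. Ub-Rho at 150nM final started the reaction, and fluorescence at 480/540 nm was recorded kinetically.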
Ubiquitin carboxyl-terminal hydrolase 1 (Homo sapiens), sequence (O94782 whole entry, looked up): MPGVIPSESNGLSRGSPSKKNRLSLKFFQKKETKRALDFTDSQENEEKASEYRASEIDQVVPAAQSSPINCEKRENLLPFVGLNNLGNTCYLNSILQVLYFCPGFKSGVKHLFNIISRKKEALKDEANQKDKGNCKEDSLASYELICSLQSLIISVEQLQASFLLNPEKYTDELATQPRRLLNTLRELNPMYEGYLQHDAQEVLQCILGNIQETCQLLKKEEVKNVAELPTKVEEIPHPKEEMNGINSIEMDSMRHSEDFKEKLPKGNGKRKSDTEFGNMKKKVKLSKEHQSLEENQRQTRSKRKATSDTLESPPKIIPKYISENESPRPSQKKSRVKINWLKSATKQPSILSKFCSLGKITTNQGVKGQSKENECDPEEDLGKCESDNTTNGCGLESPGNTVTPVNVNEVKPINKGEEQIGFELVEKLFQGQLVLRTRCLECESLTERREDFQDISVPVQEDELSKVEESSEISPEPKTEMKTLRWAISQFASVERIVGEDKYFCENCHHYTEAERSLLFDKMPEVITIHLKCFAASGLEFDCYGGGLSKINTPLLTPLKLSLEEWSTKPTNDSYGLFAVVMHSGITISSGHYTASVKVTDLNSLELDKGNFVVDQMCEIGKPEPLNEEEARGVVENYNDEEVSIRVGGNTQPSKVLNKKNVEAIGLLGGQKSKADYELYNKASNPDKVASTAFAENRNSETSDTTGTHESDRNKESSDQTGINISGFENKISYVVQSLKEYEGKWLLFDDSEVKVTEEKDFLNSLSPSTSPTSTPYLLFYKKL

Experiment [7] deals with DNA dC->dU-editing enzyme APOBEC-3G (Homo sapiens) (UniProt Q9HC16). The experiment is described as follows: qHTS for inhibitors of Vif-A3G interactions: Validation (AID 588379). Also: 0% is about no effect. The settings on record: Vif-A3G protein interaction assay; series mostly up to 46.1 µM. The method in brief: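 Yellow fluorescence (Ex 488, Em 500-530) of Vif-coexpressing HeLa A3G-eYFP cells, scanned by Acumen cytometer, reports blocked A3G degradation. Cells plated at 700/well overnight at 37 deg C before compound addition, then a further overnight compound incubation at 37 deg C.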
DNA dC->dU-editing enzyme APOBEC-3G (Homo sapiens), sequence (Q9HC16 whole entry, looked up): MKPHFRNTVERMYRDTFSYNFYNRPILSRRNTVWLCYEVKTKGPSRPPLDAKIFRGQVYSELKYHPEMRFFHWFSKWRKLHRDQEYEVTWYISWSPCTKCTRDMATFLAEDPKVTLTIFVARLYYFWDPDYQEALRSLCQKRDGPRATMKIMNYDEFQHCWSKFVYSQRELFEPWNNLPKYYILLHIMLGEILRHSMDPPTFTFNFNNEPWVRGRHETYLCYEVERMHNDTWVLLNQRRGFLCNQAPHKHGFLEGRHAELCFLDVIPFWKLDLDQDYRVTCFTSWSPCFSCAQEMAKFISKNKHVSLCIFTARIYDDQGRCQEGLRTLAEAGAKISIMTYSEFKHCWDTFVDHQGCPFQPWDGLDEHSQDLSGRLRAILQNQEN

Experiment [8] deals with Zika virus NS2B-NS3 protease. Put plainly: Primary screen GU AMC qHTS for Zika virus inhibitors (AID 1347154).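 Also: 0% = no-inhibitor control and -100% = no-enzyme control; nearly all actives have a fitted effect of over 70% in size.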 The settings on record: Zika NS2B-NS3 unlinked protease, AMC fluorogenic substrate; series mostly up to 54.1 µM. The method in brief:
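Unlinked Zika NS2B hydrophilic domain/NS3 protease domain noncovalent complex (25 nM final) in 10 mM Tris-HCl pH 8.0, 0.01% Tween 20, with AMC peptide substrate. Fluorescence (ex 340, em 450 nm) change over 15 min, room temperature; percent inhibition fitted to 4-parameter Hill equation.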

Experiment [9] has as its target Cytochrome P450 1A2 (Homo sapiens) (UniProt P05177). Put plainly: p450-cyp1a2 (AID 410; calls by dose curve; also: potency is read from the fitted curve at half-maximal effect). The settings on record: recombinant CYP1A2, luciferin-ME demethylation, luminescence; series mostly up to 57 µM. The method in brief:
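Luminescent demethylation readout: Luciferin-ME (100uM, equal to Km) turned over by 20nM CYP1A2 for 60 min at room temperature after NADPH regeneration addition, following 10 min compound preincubation. Normalization used 57 uM furafylline as full inhibition.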

Experiment [10] deals with Mitogen-activated protein kinase 10 (Mus musculus) (UniProt Q61831). The experiment is described as follows: JNK3 AlphaScreen Assay (AID 530; active = well fitted curve in either direction with a large enough effect, not every such curve was filed as active;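 also: kinase came from lysate of stimulated human HepG2 cells; signal reports phosphorylation of biotinylated GST-cJun 1-79 at Ser73 with 10 µM ATP; % is scaled to controls: 0 for no effect and ±100 for the full control effect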). As to conditions: JNK3 lysate, c-Jun phosphorylation; series mostly up to 57.1 µM. The method in brief:
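Phosphorylation of biotinylated GST-cJun(1-79) at Ser73 is measured by AlphaScreen proximity luminescence. Enzyme is JNK3 in HepG2 lysates activated with interleukin-1beta and tumor necrosis factor alpha; ATP is 10 uM final.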

In experiment [11] the target is 3',5'-cyclic-AMP phosphodiesterase 4B (Homo sapiens) (UniProt Q07343). The experiment is described as follows: qHTS Assay for Inhibitors of PDE-IV (AID 607; active = well fitted activation curve with a large enough effect in the main read-out, with a control signal flat, not every such curve was filed as active; also: % of control where 0% means no effect). The settings on record: HEK293 ACTOne CNG channel cells, membrane potential fluorescence; series mostly up to 22.9 µM. The method in brief: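 HEK293 ACTOne cells with CNG channel (1000/well), endogenous PDE4; membrane potential dye, compounds up to 22.9 uM final. Fluorescence Ex 535/Em 590; RO 20-1724 (100 uM final) as reference.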
3',5'-cyclic-AMP phosphodiesterase 4B (Homo sapiens), sequence (Q07343 whole entry, looked up): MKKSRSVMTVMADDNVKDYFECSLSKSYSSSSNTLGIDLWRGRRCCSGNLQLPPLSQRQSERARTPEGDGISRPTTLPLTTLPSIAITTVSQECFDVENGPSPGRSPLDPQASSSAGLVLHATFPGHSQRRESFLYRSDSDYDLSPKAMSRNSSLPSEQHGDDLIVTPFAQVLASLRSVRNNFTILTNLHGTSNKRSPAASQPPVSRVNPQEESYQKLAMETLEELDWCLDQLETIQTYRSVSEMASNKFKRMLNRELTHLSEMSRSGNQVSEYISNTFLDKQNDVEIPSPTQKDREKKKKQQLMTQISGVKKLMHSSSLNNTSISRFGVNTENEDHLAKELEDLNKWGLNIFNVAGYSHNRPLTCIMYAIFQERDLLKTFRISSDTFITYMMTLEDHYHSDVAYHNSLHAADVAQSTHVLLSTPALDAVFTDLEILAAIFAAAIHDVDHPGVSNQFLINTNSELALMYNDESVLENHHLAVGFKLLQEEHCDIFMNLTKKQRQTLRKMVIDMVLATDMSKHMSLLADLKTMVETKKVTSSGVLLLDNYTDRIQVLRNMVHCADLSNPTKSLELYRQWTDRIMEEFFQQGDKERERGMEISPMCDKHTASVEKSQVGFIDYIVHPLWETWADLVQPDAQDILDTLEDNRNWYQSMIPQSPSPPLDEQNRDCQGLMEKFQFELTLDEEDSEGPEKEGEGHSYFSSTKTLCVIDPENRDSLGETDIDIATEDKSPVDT

Experiment [12] has as its target Cytochrome P450 2D6 (Homo sapiens) (UniProt P10635). Put plainly: qHTS Assay for Inhibitors and Substrates of Cytochrome P450 2D6 (AID 891). Also: potency is read from the fitted curve at half-maximal effect; nearly all actives have a fitted effect of over 60% in size. The settings on record: recombinant CYP2D6, luciferin-ME EGE luminescence; series mostly up to 57.1 µM. The method in brief: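 Luminescent read-out of luciferin formed by 5 nM human CYP2D6 demethylating 30 uM Luciferin-ME EGE (Km level) over 60 min at room temperature after NADPH regeneration addition. Data normalized to full inhibition by 1.43 uM quinidine.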

[13] abbreviates: measured here: cell count channel max response.
The mark [14] stands for this setting: measured here: lipid channel max response.

Each structure is given as a SMILES string. Inconclusive results are not listed. Activity calls are given as the source filed them. Unless noted, calls follow the shape of the dose curve; as a rule, active = well fitted curve in the direction sought with a large enough effect; inconclusive = small, poorly fitted or top-dose-only effect, or another doubt; inactive = no such curve, though single readings can be large; an effect the other way counts as inactive or inconclusive. Where only a bound is given, the exact number is not on record here.

Glucocorticoid receptor (Homo sapiens), sequence (P04150 whole entry, looked up): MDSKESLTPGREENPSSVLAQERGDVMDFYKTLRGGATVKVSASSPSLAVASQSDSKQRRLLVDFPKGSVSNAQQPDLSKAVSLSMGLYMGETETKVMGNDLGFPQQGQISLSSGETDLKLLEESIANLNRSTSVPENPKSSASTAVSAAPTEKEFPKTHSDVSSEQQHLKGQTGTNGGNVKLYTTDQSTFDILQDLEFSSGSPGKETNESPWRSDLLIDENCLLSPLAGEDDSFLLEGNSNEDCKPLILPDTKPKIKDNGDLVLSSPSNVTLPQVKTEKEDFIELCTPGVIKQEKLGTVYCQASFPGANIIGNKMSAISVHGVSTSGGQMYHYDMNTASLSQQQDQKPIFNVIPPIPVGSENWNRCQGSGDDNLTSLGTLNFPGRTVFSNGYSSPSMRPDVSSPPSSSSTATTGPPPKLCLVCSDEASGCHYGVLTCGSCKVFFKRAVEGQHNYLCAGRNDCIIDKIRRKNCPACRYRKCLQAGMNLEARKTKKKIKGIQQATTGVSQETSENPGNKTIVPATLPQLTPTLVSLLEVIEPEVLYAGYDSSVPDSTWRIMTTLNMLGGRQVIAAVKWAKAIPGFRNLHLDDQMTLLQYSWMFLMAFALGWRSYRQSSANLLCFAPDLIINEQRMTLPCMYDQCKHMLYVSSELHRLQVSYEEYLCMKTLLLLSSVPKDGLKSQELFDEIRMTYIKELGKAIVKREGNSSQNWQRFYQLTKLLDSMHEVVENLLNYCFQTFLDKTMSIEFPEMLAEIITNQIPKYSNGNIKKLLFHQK
Cytochrome P450 1A2 (Homo sapiens), sequence (P05177 whole entry, looked up): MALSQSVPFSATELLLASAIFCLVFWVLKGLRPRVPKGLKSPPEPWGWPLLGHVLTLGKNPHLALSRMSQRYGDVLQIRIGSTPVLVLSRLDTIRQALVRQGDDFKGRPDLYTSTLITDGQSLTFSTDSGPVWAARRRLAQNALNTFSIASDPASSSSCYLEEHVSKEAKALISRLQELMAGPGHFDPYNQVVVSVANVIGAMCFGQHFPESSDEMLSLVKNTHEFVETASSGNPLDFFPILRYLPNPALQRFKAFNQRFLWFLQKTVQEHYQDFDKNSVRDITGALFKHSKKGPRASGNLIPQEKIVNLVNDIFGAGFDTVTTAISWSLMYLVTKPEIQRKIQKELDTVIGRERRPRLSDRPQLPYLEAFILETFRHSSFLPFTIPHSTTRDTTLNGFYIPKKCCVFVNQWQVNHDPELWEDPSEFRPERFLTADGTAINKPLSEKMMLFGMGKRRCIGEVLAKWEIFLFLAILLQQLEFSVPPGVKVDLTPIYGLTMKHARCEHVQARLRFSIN
Cytochrome P450 2D6 (Homo sapiens), sequence (P10635 whole entry, looked up): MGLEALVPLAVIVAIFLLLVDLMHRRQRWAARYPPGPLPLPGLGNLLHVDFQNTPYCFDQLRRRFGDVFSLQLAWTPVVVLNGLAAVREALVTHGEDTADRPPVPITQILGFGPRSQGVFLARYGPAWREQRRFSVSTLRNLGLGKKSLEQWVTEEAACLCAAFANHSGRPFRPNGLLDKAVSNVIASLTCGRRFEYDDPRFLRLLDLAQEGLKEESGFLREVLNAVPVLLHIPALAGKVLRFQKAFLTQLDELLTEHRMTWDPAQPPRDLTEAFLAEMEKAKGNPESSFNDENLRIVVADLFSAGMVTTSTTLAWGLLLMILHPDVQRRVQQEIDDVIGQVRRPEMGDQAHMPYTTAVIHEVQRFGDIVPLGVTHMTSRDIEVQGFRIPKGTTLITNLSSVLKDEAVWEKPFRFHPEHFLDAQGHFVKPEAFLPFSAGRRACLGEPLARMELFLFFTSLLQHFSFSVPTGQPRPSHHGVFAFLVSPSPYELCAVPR
Cytochrome P450 2C19 (Homo sapiens), sequence (P33261 whole entry, looked up): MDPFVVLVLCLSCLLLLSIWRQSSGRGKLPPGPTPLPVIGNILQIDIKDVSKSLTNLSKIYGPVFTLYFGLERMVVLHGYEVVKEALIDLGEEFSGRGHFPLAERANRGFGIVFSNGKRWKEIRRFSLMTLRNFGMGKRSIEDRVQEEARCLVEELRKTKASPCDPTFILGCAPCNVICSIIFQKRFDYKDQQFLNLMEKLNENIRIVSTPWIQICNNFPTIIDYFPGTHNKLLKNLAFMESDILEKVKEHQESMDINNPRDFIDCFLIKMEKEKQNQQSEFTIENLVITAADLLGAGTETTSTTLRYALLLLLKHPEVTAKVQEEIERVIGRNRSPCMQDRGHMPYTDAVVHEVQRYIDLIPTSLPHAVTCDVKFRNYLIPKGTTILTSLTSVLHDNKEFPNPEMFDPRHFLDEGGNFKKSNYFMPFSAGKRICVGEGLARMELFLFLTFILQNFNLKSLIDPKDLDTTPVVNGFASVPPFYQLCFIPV
Cytochrome P450 2C9 (Homo sapiens), sequence (P11712 whole entry, looked up): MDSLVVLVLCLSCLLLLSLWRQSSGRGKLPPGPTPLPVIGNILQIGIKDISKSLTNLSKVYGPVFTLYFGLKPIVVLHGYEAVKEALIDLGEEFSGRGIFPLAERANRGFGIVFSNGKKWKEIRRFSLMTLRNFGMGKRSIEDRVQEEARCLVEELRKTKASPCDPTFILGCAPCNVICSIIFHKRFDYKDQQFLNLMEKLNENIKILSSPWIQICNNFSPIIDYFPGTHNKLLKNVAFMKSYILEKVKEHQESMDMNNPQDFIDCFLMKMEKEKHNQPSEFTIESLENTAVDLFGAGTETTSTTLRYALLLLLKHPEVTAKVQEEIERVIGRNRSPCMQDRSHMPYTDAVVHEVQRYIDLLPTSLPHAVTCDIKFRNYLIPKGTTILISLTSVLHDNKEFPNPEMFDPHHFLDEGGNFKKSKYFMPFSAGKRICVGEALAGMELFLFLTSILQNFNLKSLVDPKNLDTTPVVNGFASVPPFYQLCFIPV

`Nc1nc(Nc2ccccc2)nc2c1ncn2[C@@H]1O[C@@H](CO)[C@H](O)[C@H]1O`: the Potency in [1] was > 46 µM (inactive); in experiment [2], > 46 µM (inactive); in experiment [3], 794 nM (active); in [4] it was 631 nM (active). For the same molecule, the activity change, negative = inhibition in [5] is -4.73% (inactive). Moreover, the max response in [5] (setting [13]) was -2.49%; in experiment [5] (setting [14]) it was -4.59%. The Potency result in experiment [6], in experiment [7] and in experiment [8] was “inactive” each time.

Turning to `CCOC(=O)[C@H](N)/C=C(\C)CP(=O)(O)O`, the Potency entry in [9], in [10], in experiment [11], in [6], in experiment [7] and in experiment [8] was “inactive” each time. The Potency in experiment [2] is > 46 µM (inactive); in experiment [12], 2 µM (active). Also, the activity change, negative = inhibition in experiment [5] was -3.23% (inactive). Besides, the max response in experiment [5] (setting [13]) is 1.46%; in experiment [5] (setting [14]), -0.232%.

With `CCCCCCCCCCCCCCCC(=O)C(F)(F)F`, the Potency is 31.6 µM (active) in [9] and > 46 µM (inactive) in experiment [2]. The Potency entry in experiment [10], in experiment [11], in experiment [7] and in experiment [8] was “inactive” in each case. Moreover, the activity change, negative = inhibition in experiment [5] is 2.39% (inactive). For the same molecule, the max response in experiment [5] (setting [13]) was -9.26%; in experiment [5] (setting [14]) it was -5.47%.

On to `CSc1nc(N)c2ncn([C@H]3O[C@H](COP(=O)(O)OP(=O)(O)O)[C@@H](O)[C@@H]3O)c2n1`, for which the Potency in [1] and in experiment [2] was > 46 µM (inactive) throughout. Further, the Potency result in [10], in [6], in experiment [7] and in [8] was “inactive” in each case. For the same molecule, in experiment [5], the activity change, negative = inhibition was 8.63% (inactive). Also, the figures for the max response in experiment [5] (setting [13]) and in [5] (setting [14]) were 13.1% and 26.1%, respectively.

These data come from PubChem BioAssay (NCATS).
